The whole screen tested about 200,000 compounds, of which about 10 (0.005%) were called active. Not shown: some 8% with an inconclusive outcome. These entries were drawn from the full list. A number with no mark means an inactive call. Calls follow the shape of the dose curve; as a rule, active = well fitted inhibition curve with a large enough effect; inconclusive = small, poorly fitted or top-dose-only effect, or effect the other way, or another doubt; inactive = no such curve, though single readings can be large or run the other way.

This test has as its target Lysosomal alpha-glucosidase (Homo sapiens) (UniProt P10253). In words: qHTS Assay for Inhibitors of Human alpha-Glucosidase as a Potential Chaperone Treatment of Pompe Disease.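 Also: plate controls were uninhibited enzyme wells for no effect and no-enzyme background for full effect.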 As to conditions: purified human GAA, 4-MU-alpha-glucoside fluorescence; series mostly up to 76.9 µM. The method, boiled down:
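Human enzyme at 4 nM with 400 uM 4-methylumbelliferyl-alpha-D-pyranoside, citrate/phosphate buffer pH 5.0, 0.005% Tween-20, 20 min at room temperature. Compounds up to 77 uM. 4-MU fluorescence (Ex 365/Em 440) read after NaOH/glycine stop; AC50 from Hill fit.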
Take `COc1ccc(OC)c(NC(=O)CN(Cc2ccc(Cl)cc2)S(C)(=O)=O)c1`: the activity change, negative = inhibition result was “inactive”.

As for `O=C(N/N=C/c1ccccn1)c1cccnc1`, the activity change, negative = inhibition was -6.66% [at 15.4 µM].

For the molecule `CCOC(=O)c1cnc2c(c(C)nn2CC)c1Cl`, the activity change, negative = inhibition result was “inactive”.

As for `CCc1nc(C)cn1S(=O)(=O)c1cc([N+](=O)[O-])ccc1Cl`, the activity change, negative = inhibition entry was “inactive”.

Take `O=[N+]([O-])c1ccc(F)cc1Oc1nc(-c2cccnc2)nc2ccccc12`: the activity change, negative = inhibition entry is “inactive”.

In the case of `COc1ccc(/C=C/C2=CC(C)(C)NC(=S)N2)c(OC)c1`, the activity change, negative = inhibition entry is “inactive”.

Turning to `COc1ccccc1C1CCN(C(=S)Nc2ccc(Br)cc2)CC1`, the activity change, negative = inhibition was -8.72% [at 15.4 µM].

On to `Cc1ccc(-c2nn(-c3cccc(F)c3)cc2CNCCc2ccncc2)o1`, for which the activity change, negative = inhibition result was “inactive”.

For `Brc1ccc2nc(N3CCCC3)sc2c1`, the activity change, negative = inhibition entry was “inactive”.

Take `COc1ccc(Cl)cc1N(CC(=O)N1CCCCC1)S(C)(=O)=O`: the activity change, negative = inhibition result is “inactive”.

As to `Cn1nc(C(F)(F)F)cc1-c1ccc(/C=C(\C#N)C(=O)c2cccc(C(F)(F)F)c2)s1`, the activity change, negative = inhibition result is “inactive”.

As for `COc1ccc(C(=O)Nc2ccc(NC(=O)C(C)C)nc2)cc1`, the activity change, negative = inhibition entry is “inactive”.

Take `CC1Cc2ccccc2N1C(=O)CSc1nnc(C2CC2)n1C` (stereo unspecified): the activity change, negative = inhibition entry is “inactive”.

Turning to `Cc1nnsc1C(=O)NCc1c(F)cccc1Cl`, the activity change, negative = inhibition result is “inactive”.

In the case of `Cc1cc(Cl)ccc1NNC(=O)c1snnc1C`, the activity change, negative = inhibition entry was “inactive”.

With `COc1cc(C)c(S(=O)(=O)N2CCOCC2)c(C)c1C`, the activity change, negative = inhibition result was “inactive”.

Turning to `COc1ccccc1/C=C/C=N/NC(=O)CN1CCN(Cc2ccccc2)CC1`, the activity change, negative = inhibition result was “inactive”.

Regarding `Cc1ccc(NC(=O)CSc2nnc(CNC(=O)c3ccccc3F)o2)cc1`, the activity change, negative = inhibition result was “inactive”.

On to `COc1cccc(NCCC(=O)c2cccc([N+](=O)[O-])c2)c1`, for which the activity change, negative = inhibition entry is “inactive”.

Turning to `CC(C)N(Cc1ccccc1)C(=O)COC(=O)c1cnccn1`, the activity change, negative = inhibition entry was “inactive”.

`O=C1Nc2ccc([N+](=O)[O-])cc2C1=Nc1cccc(CO)c1`: the activity change, negative = inhibition result was “inactive”.

With `COc1cc(/C=C2/C(=O)ON=C2C)ccc1OCc1cccc(F)c1`, the activity change, negative = inhibition result was “inactive”.

On to `CCCCS(=O)c1snnc1C` (stereo unspecified), for which the activity change, negative = inhibition entry is “inactive”.

Regarding `COc1ccc(-c2nc(N)sc2C2(O)C(=O)Nc3c(Br)cc(F)cc32)cc1OC` (stereo unspecified), the activity change, negative = inhibition result is “inactive”.

Take `COc1ccccc1NC(=O)c1cc(Cl)nc2ccccc12`: the activity change, negative = inhibition is -0.703% [at 15.4 µM].

As for `Cc1c(C(=O)Nc2ccccc2)sc2nc3n(c(=O)c12)CCCCC3`, the activity change, negative = inhibition result is “inactive”.

With `Cc1noc(C)c1COc1ccc2ccc(=O)oc2c1`, the activity change, negative = inhibition result was “inactive”.

On to `O=C(CO/N=C/c1ccc(OC(F)F)cc1)NCc1ccc(F)cc1`, for which the activity change, negative = inhibition result was “inactive”.

`COCc1cc(=O)[nH]c(-c2ccc(C(F)(F)F)cc2)n1`: the activity change, negative = inhibition entry is “inactive”.

With `CC1CC(C)CN(C(=O)CSc2ccsc2[N+](=O)[O-])C1` (stereo unspecified), the activity change, negative = inhibition result is “inactive”.

In the case of `O=C(c1ccc(=O)oc1)N1CCC(C(O)(c2ccccc2)c2ccccc2)CC1`, the activity change, negative = inhibition result is “inactive”.

(Values after PubChem BioAssay AID1466 (National Center for Advancing Translational Sciences (NCATS), 2008).)
